Reference: PubChem BioAssay
Values joined by “and” are separate entries in the source; they are usually repeats but may differ in a detail not shown here. Equal values may be shown once. Values without a mark were called inactive. For some of these results: Results with a measured potency or affinity are listed apart. Active and inactive are the calls of the source. Unless noted, how the calls were made is not given here.

Key:
[1] = antimalarial activity against Dd2 strain (AID 2302;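 active means growth inhibition above 50% at the single 2 µM test dose, taken to imply half-maximal potency below 2 µM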;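 further: 0% = DMSO untreated growth and 100% = chloroquine plus artemisinin killed control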); conditions: P. falciparum Dd2 in RBCs, LDH growth readout, 72 h; at 2 µM; active compounds read high
[2] = human hepatoma cell viability loss – ATP luminescence, cytotoxicity control for P. falciparum antimalarial project, primary screen (AID 2303;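 active means inhibition above 50%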;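 further: 0% = DMSO wells and 100% = digitonin-killed cells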); conditions: HepG2 viability, 24-48 h, at 10 µM, active compounds read high
[3] = target: L-lactate dehydrogenase (Plasmodium falciparum (isolate CDC / Honduras)) (UniProt Q27743); assay: PfLDH activity inhibition – cell lysate, 3D7 strain, counter-screen for P. falciparum growth inhibition project (AID 2304);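 further: 0% = vehicle and 100% = reference inhibitor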; conditions: P. falciparum 3D7 crude extract, LDH APAD/NBT absorbance; at 2 µM; active compounds read high
Chain of L-lactate dehydrogenase (Plasmodium falciparum (isolate CDC / Honduras)) (Q27743 whole entry, looked up): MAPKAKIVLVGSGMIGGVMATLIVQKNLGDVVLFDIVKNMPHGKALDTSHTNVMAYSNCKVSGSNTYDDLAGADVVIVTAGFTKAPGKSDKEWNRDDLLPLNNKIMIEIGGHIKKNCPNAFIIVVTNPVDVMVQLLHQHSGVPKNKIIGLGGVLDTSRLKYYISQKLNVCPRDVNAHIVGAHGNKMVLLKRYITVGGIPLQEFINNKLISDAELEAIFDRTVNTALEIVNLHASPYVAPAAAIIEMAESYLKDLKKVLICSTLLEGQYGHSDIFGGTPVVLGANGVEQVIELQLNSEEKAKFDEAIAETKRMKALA

[4] = inhibition of 3D7 malaria parasite growth – strain 3D7 (AID 2306);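 further: 0% = DMSO wells and 100% = chloroquine plus artemisinin control wells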; conditions: P. falciparum 3D7 erythrocytic growth, LDH absorbance, 72 h; at 2 µM; active compounds read high
[5] = target: Calcium-dependent protein kinase 1 (Plasmodium falciparum (isolate 3D7)) (UniProt P62344); assay: PfCDPK1 kinase inhibitors, biochemical, TCAMS library (AID 1159585; cut-off not given, nearly all actives have IC50 up to about 0.98 µM;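 further: inhibitors leave more ATP so luminescence rises with inhibition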); conditions: recombinant PfCDPK1, Kinase-Glo ATP depletion luminescence
Chain of Calcium-dependent protein kinase 1 (Plasmodium falciparum (isolate 3D7)) (P62344 whole entry, looked up): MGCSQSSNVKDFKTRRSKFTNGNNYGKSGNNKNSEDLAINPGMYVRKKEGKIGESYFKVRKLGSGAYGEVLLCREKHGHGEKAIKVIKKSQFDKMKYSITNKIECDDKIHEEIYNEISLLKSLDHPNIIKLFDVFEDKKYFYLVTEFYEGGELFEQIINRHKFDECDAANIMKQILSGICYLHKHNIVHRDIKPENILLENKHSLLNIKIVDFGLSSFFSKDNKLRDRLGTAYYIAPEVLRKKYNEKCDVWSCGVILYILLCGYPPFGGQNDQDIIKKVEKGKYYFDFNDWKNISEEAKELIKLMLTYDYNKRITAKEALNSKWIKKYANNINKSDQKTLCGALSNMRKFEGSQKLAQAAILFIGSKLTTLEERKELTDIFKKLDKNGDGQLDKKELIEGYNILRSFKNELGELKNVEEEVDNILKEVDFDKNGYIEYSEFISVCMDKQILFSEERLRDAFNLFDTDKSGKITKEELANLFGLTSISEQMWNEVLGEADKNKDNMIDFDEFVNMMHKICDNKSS

[6] = target: Plasmodium falciparum protein kinase 6 (PK6, PF3D7_1337100) (UniProt Q8IDW1); assay: PfPK6 kinase inhibitors, biochemical, TCAMS library (AID 1159586); conditions: recombinant PfPK6, Kinase-Glo ATP depletion luminescence
Chain of Plasmodium falciparum protein kinase 6 (PK6, PF3D7_1337100) (Q8IDW1 1-305): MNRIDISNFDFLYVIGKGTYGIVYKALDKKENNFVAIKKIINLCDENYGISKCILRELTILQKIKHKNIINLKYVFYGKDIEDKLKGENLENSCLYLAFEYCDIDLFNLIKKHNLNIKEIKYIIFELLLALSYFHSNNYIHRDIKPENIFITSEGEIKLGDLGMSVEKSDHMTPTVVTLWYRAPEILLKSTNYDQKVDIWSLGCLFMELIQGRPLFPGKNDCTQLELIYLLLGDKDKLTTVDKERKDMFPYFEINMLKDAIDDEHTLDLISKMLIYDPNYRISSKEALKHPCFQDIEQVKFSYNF

[7] = target: Protein kinase 7 (PK7), Plasmodium falciparum 3D7 (PF3D7_0213400) (UniProt Q7YTF7); assay: inhibition of Plasmodium PK7 catalytic activity – biochemical, TCAMS antimalarial set, Kinase-Glo luminescence (AID 1159587); conditions: recombinant PfPK7, Kinase-Glo ATP depletion luminescence
Chain of Protein kinase 7 (PK7), Plasmodium falciparum 3D7 (PF3D7_0213400) (Q7YTF7 1-343): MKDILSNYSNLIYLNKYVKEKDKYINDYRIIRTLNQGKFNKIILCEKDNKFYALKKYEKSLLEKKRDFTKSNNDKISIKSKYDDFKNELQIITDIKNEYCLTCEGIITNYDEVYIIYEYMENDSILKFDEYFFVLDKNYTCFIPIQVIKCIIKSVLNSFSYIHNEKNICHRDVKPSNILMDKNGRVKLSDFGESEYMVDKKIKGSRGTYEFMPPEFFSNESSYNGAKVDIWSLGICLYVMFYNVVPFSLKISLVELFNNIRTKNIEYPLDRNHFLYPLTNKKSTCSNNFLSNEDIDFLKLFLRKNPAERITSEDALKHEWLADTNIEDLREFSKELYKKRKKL

[8] = target: Calcium-dependent protein kinase 4 (Plasmodium falciparum (isolate 3D7)) (UniProt Q8IBS5); assay: PfCDPK4 kinase inhibitors, biochemical, TCAMS library (AID 1159588; cut-off not given, nearly all actives have IC50 up to about 0.91 µM); conditions: recombinant PfCDPK4, Kinase-Glo ATP depletion luminescence
Chain of Calcium-dependent protein kinase 4 (Plasmodium falciparum (isolate 3D7)) (Q8IBS5 whole entry, looked up): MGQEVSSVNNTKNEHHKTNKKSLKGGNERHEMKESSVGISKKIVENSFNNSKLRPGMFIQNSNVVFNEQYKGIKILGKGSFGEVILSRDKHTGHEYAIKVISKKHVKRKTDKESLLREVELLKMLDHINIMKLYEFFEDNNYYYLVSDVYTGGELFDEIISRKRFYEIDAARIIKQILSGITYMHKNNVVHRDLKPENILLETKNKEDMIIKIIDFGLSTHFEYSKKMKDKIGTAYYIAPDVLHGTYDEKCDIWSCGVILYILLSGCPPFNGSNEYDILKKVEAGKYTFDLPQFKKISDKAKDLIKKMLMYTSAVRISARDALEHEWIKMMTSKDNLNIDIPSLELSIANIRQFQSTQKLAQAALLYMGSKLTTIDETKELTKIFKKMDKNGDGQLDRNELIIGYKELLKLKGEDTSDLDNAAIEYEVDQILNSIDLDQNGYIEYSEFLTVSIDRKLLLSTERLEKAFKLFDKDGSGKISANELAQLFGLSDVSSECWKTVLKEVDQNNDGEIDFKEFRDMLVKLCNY

Compound	growth inhibition [1]	inhibition [2]	inhibition [3]	growth inhibition [4]	outcome [5]	outcome [6]	outcome [7]	outcome [8]
CCC1(C)CC(CCNCc2ccccc2O)(c2ccc(C)cc2)CCO1 (stereo not given)	66% (active)	9%	-7%	97% (active)	inactive	inactive	inactive	inactive
O=C(/C=C/c1ccc(Cl)c(Cl)c1)NC1CCC(CN2CCC(c3c[nH]c4ccc(O)cc34)CC2)CC1 (stereo not given)	99% (active) and 101% (active)	38% and 35%	-1% and 6%	100% (active) and 101% (active)	inactive	inactive	inactive	inactive
CC(Cc1ccc(OCCOc2ccccc2)cc1)NCC(O)c1cccc(Cl)c1 (stereo not given)	99% (active)	12%	1%	99% (active)	inactive	inactive	inactive	inactive
CNC(=O)c1ccc2[nH]cc(C3CCN(CC4CCC(NC(=O)/C=C/c5ccc(Cl)c(Cl)c5)CC4)CC3)c2c1 (stereo not given)	90% (active)	-1%	-7%	100% (active)	inactive	inactive	inactive	inactive
CNCCCN(C)C(=O)Oc1c(Br)c(C)nc(C)c1-c1ccc(Oc2ccc(OC(F)(F)F)cc2)cc1	96% (active)	17%	3%	96% (active)	inactive	inactive	inactive	inactive
CC[C@H]1CN2CC[C@H]1C[C@H]2[C@H](O)c1cc(N2CCCC2)nc2ccc(OC)cc12	100% (active)	-13%	6%	98% (active)	inactive	inactive	inactive	inactive
O=C(/C=C/c1ccc(Cl)c(Cl)c1)N1CCC(CN2[C@@H]3CC[C@H]2CC(c2c[nH]c4ccccc24)C3)CC1 (stereo not given in full)	66% (active)	84% (active)	-3%	100% (active)	inactive	inactive	inactive	inactive
CCN(Cc1ccccc1)CC(O)c1ccc(Cl)c(Cl)c1 (stereo not given)	71% (active)	2%	1%	96% (active)	inactive	inactive	inactive	inactive
CC(Cc1ccc(OCCCCOc2ccccc2)cc1)NCCc1ccccc1Cl (stereo not given)	58% (active)	100% (active)	1%	97% (active)	inactive	inactive	inactive	inactive
O=C(C=Cc1ccc(Br)cc1)NC1CCC(CN2CCC(c3c[nH]c4ccccc34)CC2)CC1 (stereo not given)	98% (active)	71% (active)	-3%	101% (active)	inactive	inactive	inactive	inactive
CCCCCCCc1cc(O)c2c(c1)OC(C)(C)c1ccncc1-2	52% (active)	-7%	0%	95% (active)	inactive	inactive	inactive	inactive
O=C(/C=C/c1cc(F)c(F)cc1F)N1CCC(CN2CCC(c3c[nH]c4ccccc34)CC2)CC1	3%	26%	1%	93% (active)	inactive	inactive	inactive	inactive
COCCNCc1cccc(-c2ccc(CN(C(=O)NC3CCCCC3)C3CCN(Cc4ccccc4)CC3)cc2)c1	31%	32%	6%	101% (active)	inactive	inactive	inactive	inactive
CN(C)CCCn1cc(C(=O)OC2C[C@H]3CC[C@@H](C2)N3C)c2cc(-c3ccccc3)ccc21 (stereo not given in full)	96% (active)	97% (active)	0%	97% (active)	inactive	inactive	inactive	inactive
O=C(/C=C/c1ccc(Cl)c(Cl)c1)Nc1cccc(CN2CCC(c3c[nH]c4ccc(O)cc34)CC2)c1	90% (active)	11%	0%	101% (active)	inactive	inactive	inactive	inactive
O=C(CSc1ccc(Cl)cc1)NC1CCC(CN2CCC(c3c[nH]c4ccccc34)CC2)CC1 (stereo not given)	21%	41%	-3%	95% (active)	inactive	inactive	inactive	inactive
O=C(/C=C/c1ccc(Cl)c(Cl)c1)NC1CCC(CN2CC[C@H](c3c[nH]c4ccccc34)[C@@H](O)C2)CC1 (stereo not given in full)	87% (active)	30%	-7%	101% (active)	inactive	inactive	inactive	inactive
O=C(/C=C/c1ccc(Cl)c(Cl)c1)NC1CCC(N2CCC(c3c[nH]c4ccc(O)cc34)CC2)CC1 (stereo not given)	16%	10%	-9%	97% (active)	inactive	inactive	inactive	inactive

Compound	growth inhibition [1]	inhibition [2]	inhibition [3]	growth inhibition [4]	outcome [5]	outcome [6]	outcome [7]	outcome [8]
CC(Cc1ccc(OCc2ccccc2)c(Cl)c1)NCC(O)c1cccc(C(F)(F)F)c1 (stereo not given)	95% (active)	-2%	-4%	97% (active)	inactive	inactive	inactive	inactive
COc1ccc(OC)c(CNCC(O)c2cc(C(F)(F)F)cc(C(F)(F)F)c2)c1 (stereo not given)	100% (active)	7%	6%	92% (active)	inactive	inactive	inactive	inactive
C#CCN1CCC2=C(C1)c1c(O)cc(C(C)CCCc3ccc(F)cc3)cc1OC2(C)C (stereo not given)	90% (active)	1%	5%	98% (active)	inactive	inactive	inactive	inactive
O=C(NC1CCC(CN2CCC(c3c[nH]c4ccccc34)CC2)CC1)NC12CC3CC(CC(C3)C1)C2 (stereo not given)	46%	37%	7%	96% (active)	inactive	inactive	inactive	inactive
O=C(COc1ccc(Cl)cc1)N1CCC(CN2CCC(c3c[nH]c4ccccc34)CC2)CC1	13%	48%	1%	89% (active)	inactive	inactive	inactive	inactive
Cc1ccc(CC(C)NCC(O)c2cccc([N+](=O)[O-])c2)cc1 (stereo not given)	85% (active)	-6%	-2%	97% (active)	inactive	inactive	inactive	inactive
c1ccc2c(NCCCCCCNc3c4c(nc5ccccc35)CCCC4)c3c(nc2c1)CCCC3	51% (active)	90% (active)	3%	100% (active)	inactive	inactive	inactive	inactive
CC[C@H]1CN2CC[C@H]1C[C@H]2[C@H](O)c1cc(/C=C/c2ccccc2)nc2ccc(OC)cc12	99% (active)	16%	-1%	99% (active)	inactive	inactive	inactive	inactive
O=C(/C=C/c1ccc(Cl)c(Cl)c1)NC1CCC(N2CCC(c3c[nH]c4ccccc34)CC2)CC1 (stereo not given)	69% (active)	41%	7%	100% (active)	inactive	inactive	inactive	inactive
CC[C@H]1CN2CC[C@H]1C[C@H]2[C@H](O)c1cc(-c2ccccc2F)nc2ccc(OC)cc12	98% (active)	13%	1%	99% (active)	inactive	inactive	inactive	inactive
CCCCCCC(C)(C)c1cc(O)c2c3c(c(=O)oc2c1)CCN(Cc1ccccc1)C3	99% (active)	3%	6%	100% (active)	inactive	inactive	inactive	inactive
CC[C@H]1CN2CC[C@@H]1C[C@H]2[C@H](O)c1cc(N2CCCC(C)(C)C2)nc2ccc(OC)cc12	72% (active)	25%	3%	101% (active)	inactive	inactive	inactive	inactive
COc1ccc(CCNCc2ccc3nc(N)c(C)cc3c2)cc1	15%	-1%	3%	100% (active)	inactive	inactive	inactive	inactive
CCCc1c(C(=O)NC2CCC(CN3CCC(c4c[nH]c5ccccc45)CC3)CC2)cnn1-c1ccc(Cl)cc1 (stereo not given)	37%	53% (active)	1%	90% (active)	inactive	inactive	inactive	inactive
CC(C)(C)c1cc(/C=C/C(=O)NC2CCC(CN3CCC(c4c[nH]c5ccccc45)CC3)CC2)cc(C(C)(C)C)c1O (stereo not given)	100% (active)	98% (active) and 99% (active)	-3% and -5%	101% (active) and 102% (active)	inactive	inactive	inactive	inactive
O=C(NC1CCC(CN2CCC(c3c[nH]c4ccccc34)CC2)CC1)c1cc2ccccc2o1 (stereo not given)	14%	34%	4%	94% (active)	inactive	inactive	inactive	inactive
COc1cccc(C(=O)[C@H]2C[C@@H]2CN2CC=C(c3c[nH]c4cccc(Br)c34)CC2)c1	85% (active)	22%	-3%	96% (active)	inactive	inactive	inactive	inactive
